Screening results as filed in PubChem.
Only some compounds are listed: those with a hit (about 2.3% of all), similar ones and a draw of the others.
Tau ThT inhib = qHTS for Inhibitors of Tau Fibril Formation, Thioflavin T Binding. Microtubule-associated protein tau (Homo sapiens), P10636. AID 1460, 2008. Potency, µM (series often up to 57.4 µM), for the others: at the highest dose activity, negative = inhibition, usual class: inhibitors. recombinant tau K18 P301L, heparin-induced fibrillization, ThT fluorescence. hit rate 2.1% among 270,000; also: potency is read from the fitted curve at half-maximal effect; nearly all actives have a fitted effect of over 55% in size
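Aggregation was driven by heparin (20 uM final) acting on recombinant tau […] bearing P301L in 100 mM sodium acetate pH 7; fibrils were detected with Thioflavin T.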
Tau fluor cs = Counterscreen qHTS for Inhibitors of Tau Fibril Formation, Fluorescence Polarization; tau K18 P301L (four-repeat tau fragment) Alexa594 fluorescence, heparin fibrillization; Potency, µM (top dose mostly 57.7 µM), for inactives: at the highest dose activity change, negative = decrease; hit rate 0.93% among 280,000; AID 1463, 2008; also: potency is read from the fitted curve at half-maximal effect; nearly all actives have a fitted effect of over 55% in size
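Human K18 P301L tau (15 uM unlabeled plus 0.24 uM Alexa 594-labeled, final) in 100 mM sodium acetate pH 7 was mixed with compound and 20 uM heparin and incubated 6 hr at 37 C.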
Tau FP inhib = qHTS for Inhibitors of Tau Fibril Formation, Fluorescence Polarization | Potency, µM (top dose mostly 57.7 µM), for the others: at the top dose activity, negative = inhibition, hits mostly inhibitors | AID 1468, 2008 | hit rate 0.39% among 280,000 | K18 P301L tau heparin fibrillization, Alexa594 FP, 6 h | Microtubule-associated protein tau (Homo sapiens), P10636; also: potency is read from the fitted curve at half-maximal effect; nearly all actives have a fitted effect of over 55% in size
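K18 P301L tau (15 uM unlabeled/0.24 uM Alexa 594-labeled, final) + compound + heparin 20 uM final; 100 mM NaOAc pH 7; 6 hr 37 C; ThT 30 uM final added, 1 hr RT; FP ex 555/em 632 nm.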
Coupling enz = qHTS Assay for Inhibitors of Fructose-1,6-bisphosphate Aldolase from Giardia Lamblia: Coupling assay counterscreen; coupling enzyme system counterscreen, AmpLite Red fluorescence; activity change, negative = inhibition, % at 58.2 µM, hits read low; hit rate 0.67% among 290,000; AID 2472, 2010; in the data active = activity change below about -30%
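Coupling enzymes only (glyceraldehyde-3-phosphate) + compound, at 57.5 uM final, 10 min RT; add substrate/coupling/AmpLite Red mix, 20 min RT; fluorescence ex 525/em 598 nm. Actives flag coupling-system interference.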
USP1-UAF1 inh = Inhibitors of USP1/UAF1: Primary Screen; hit rate 0.23% among 390,000; Ubiquitin carboxyl-terminal hydrolase 1 (Homo sapiens), O94782; Potency, µM (series often up to 57.1 µM), for inactives: at the highest dose activity change, negative = inhibition, usual class: inhibitors; recombinant USP1/UAF1, Ub-Rhodamine cleavage fluorescence; also: potency is read from the fitted curve at half-maximal effect; nearly all actives have a fitted effect of over 60% in size
Target sequence (O94782 whole entry, looked up): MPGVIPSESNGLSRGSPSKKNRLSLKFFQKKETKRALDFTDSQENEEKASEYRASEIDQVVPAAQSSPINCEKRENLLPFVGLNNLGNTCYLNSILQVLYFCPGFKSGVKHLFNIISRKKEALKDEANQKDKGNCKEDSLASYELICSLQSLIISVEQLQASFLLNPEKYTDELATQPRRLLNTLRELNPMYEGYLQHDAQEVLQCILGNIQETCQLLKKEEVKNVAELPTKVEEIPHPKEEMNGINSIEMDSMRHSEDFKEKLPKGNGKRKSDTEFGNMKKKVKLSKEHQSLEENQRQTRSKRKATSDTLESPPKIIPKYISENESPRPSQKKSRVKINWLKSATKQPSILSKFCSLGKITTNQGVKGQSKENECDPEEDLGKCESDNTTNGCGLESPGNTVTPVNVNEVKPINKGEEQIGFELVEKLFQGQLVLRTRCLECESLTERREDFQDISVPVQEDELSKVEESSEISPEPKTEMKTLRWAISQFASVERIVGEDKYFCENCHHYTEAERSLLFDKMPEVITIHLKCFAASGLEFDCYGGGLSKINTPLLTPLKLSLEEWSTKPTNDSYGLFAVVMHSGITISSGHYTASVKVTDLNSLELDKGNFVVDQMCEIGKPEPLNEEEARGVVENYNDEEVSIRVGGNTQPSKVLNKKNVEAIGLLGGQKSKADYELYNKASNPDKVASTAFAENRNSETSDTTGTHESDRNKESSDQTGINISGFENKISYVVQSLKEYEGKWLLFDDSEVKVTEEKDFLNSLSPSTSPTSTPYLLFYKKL
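USP1/UAF1 complex (1 nM) preincubated 15 min at room temperature with compound, then Ub-Rho substrate (150 nM final) added. Kinetic fluorescence at 480/540 nm over 6 reads at 60 s intervals; 50 mM HEPES pH 7.8, 0.5 mM EDTA, 0.1 mg/ml BSA, 1 mM TCEP, 0.01% Tween-20.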
Starred values were filed as active, the others as inactive; ? = inconclusive; . = no result shown; [ ] = remark or other dose. Unless noted, calls follow the shape of the dose curve; as a rule, active = well fitted curve in the direction sought with a large enough effect; inconclusive = small, poorly fitted or top-dose-only effect, or another doubt; inactive = no such curve, though single readings can be large; an effect the other way counts as inactive or inconclusive. % is scaled to controls: 0 for no effect and ±100 for the full control effect.

SMILES	Tau ThT inhib	Tau fluor cs	Tau FP inhib	Coupling enz	USP1-UAF1 inh
CC1CCC/C(=C\Nc2ccc(O)cc2)C1=O (stereo not drawn)	18µM*	?	?	-38*	-14%
Cc1ccccc1C1C2=C(Nc3[nH]n(-c4ccccc4)c(=O)c31)c1ccccc1C2=O (stereo not drawn)	14µM*	?	-4%	2	.
Cc1cccc(N2CCN(C(=O)C3CCN(S(=O)(=O)c4cn(C)cn4)CC3)CC2)c1C	0%	-1%	-8%	.	-20%
Cc1ccc(S(=O)(=O)c2nc(-c3ccco3)oc2SC(C)c2ccccc2)cc1 (stereo not drawn)	-16%	?	?	.	-24%
COc1cc(N=Nc2cccc(S(N)(=O)=O)c2)c2ccccc2c1N	1.6µM*	10µM*[quencher]	?	-16	-23%
Cc1ccc(/C([O-])=C(/C(=S)NCc2ccco2)[n+]2ccccc2)cc1	?	-18%	-5%	-13	.
CCOC(=O)/C=c1\s/c(=C(\C#N)C(=O)NC)n(-c2ccccc2)c1=O	?	-7%	-6%	0	4%
COc1cc(C)ccc1OCCSc1nc2ccc(NC(C)=O)cc2s1	-5%	?	25µM*	.	0%
CCc1cc(/C(Cc2ccc3ccccc3n2)=N\O)c(O)cc1O	-14%	22µM*[quencher]	-9%	-4	-12%
CC(C)(C)C1=CC(=O)C(=O)C(C(C)(C)C)=C1	?	-16%	?	-48*	-19%
CC1=CC(C)(C)Nc2ccc(OC(=O)CN3C(=O)CCC3=O)cc21	?	?	-4%	-32*	3%
Cc1ccc2[nH]c3c(c2c1)CN(C(=O)CN1CC(C)OC(C)C1)CC3 (stereo not drawn)	-12%	-16%	7%	-33*	-29%
CC[C@H](C)[C@H](NC(=O)[C@@H]1CCCN1C(=O)[C@H](Cc1cnc[nH]1)NC(=O)[C@H](CCCCNC(=O)[C@H](CCCN=C(N)N)NC(=O)OCc1ccccc1)NC(=O)[C@H](Cc1ccc(O)cc1)NC(=O)c1cccnc1)C(=O)O	.	.	.	0	.
CC1=CC(C)(C)Nc2ccc(OC(=O)c3ccco3)cc21	?	-27%	7%	-9	?
N#Cc1c(C#N)c(O)c2ccccc2c1O	14µM*	-26%	?	-24	?
COc1cccc(CC(=O)Nc2ccc3nc(Nc4cccc(C(F)(F)F)c4)cc(C)c3c2)c1	?	7.1µM*[quencher]	?	.	-24%
CCN(CC)Cc1c(C(=O)N/N=C/c2ccc(OCc3ccccc3C)cc2)nnn1-c1nonc1N	.	.	.	-4	-19%
O=c1cc(N=Nc2ccc(Cl)cc2)[nH]c(=O)[nH]1	11µM*	?	?	-26	?
CCOc1ccc2nc(N3CCC(C(=O)Nc4ccccc4CC)CC3)sc2c1	?	-25%	4%	.	-19%
CCOC(=O)c1c(C)[nH]c(-c2csc(N)n2)c1C	25µM*	?	?	3	-6%
CCN(c1ccccc1)c1nnc(NC(=O)Nc2ccc(Br)c(C)c2)s1	6%	-1%	-7%	.	-10%
NC1=C(Cl)C(=O)c2ccc(S(N)(=O)=O)cc2C1=O	.	.	.	.	1.3µM*
CCc1ccc(NC(=O)CSc2nc3nccnc3c(=O)n2CCc2c[nH]c3ccccc23)cc1	3%	-22%	-12%	.	-9%
CC(C)C#Cc1cnc2c(c1)C(=O)N([C@@H](C)CO)C[C@@H](C)[C@H](CN(C)Cc1cccc(F)c1)O2	.	.	.	.	-21%
COc1cc(/C=C(\C#N)C(=O)c2c(C)[nH]c3ccccc23)cc(OC)c1OC	-13%	-22%	-1%	-1	-26%
SMILES	Tau ThT inhib	Tau fluor cs	Tau FP inhib	Coupling enz	USP1-UAF1 inh
CN1CCc2nc(SCC(=O)Nc3ccc(OC(F)(F)F)cc3)c(C#N)c(-c3cccs3)c2C1	12%	-3%	-1%	-51*	6%
CCOc1c(OC(C)=O)ccc(/C=C/c2ccc3cccc(OC(C)=O)c3n2)c1[N+](=O)[O-]	6.3µM*	8.9µM*[quencher]	?	.	-16%
CCCCOc1c(Cl)cc(C(=O)N(Cc2ccc(C)o2)C2CCS(=O)(=O)C2)cc1Cl (stereo not drawn)	?	-11%	7%	.	-18%
O=C(CCN1C(=O)c2ccccc2Sc2ncccc21)Nc1ccc(F)cc1F	2%	-2%	-3%	.	15%
CC(=O)c1cc(NC(=O)c2ccc(C)cc2)c(=O)oc1C	32µM*	-11%	?	1	-6%
COC(=O)N=Nc1c(O)n(Cc2ccccc2)c2ccccc12	?	-14%	-11%	3	-21%
COC(=O)C1C(O)C(C)C(O)C(C)(O)/C=C\C=C(/C)C(=O)Nc2c(C)c(OC(C)=O)c3c(c2O)C(=O)C(C)=C2OCOC(=C23)/C(C)=C/C(C)(O)C(O)C(C)C1O (stereo not drawn)	.	4µM*[quencher]	?	-42*	?
